From PubChem BioAssay
This excerpt belongs to a sample that is enriched for hits.
Pf Dd2 inh – blocks in vitro growth of P. falciparum Dd2; P. falciparum Dd2 growth, SYBR Green, 72 h; Potency, µM (titrated, usually from 28.9 µM), without a hit: top-dose activity, negative = inhibition, hits mostly inhibitors; hit rate 4.3% among 120,000; AID 1347417; active = well fitted inhibition curve with a large enough effect;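 also: plate controls were DMSO vehicle for no effect and reference drug for full effect; nearly all actives have a fitted effect of over 65% in size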
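Infected erythrocytes (Dd2, 0.3% parasitemia, 2.5% hematocrit final) are added to compound in RPMI-1640/Albumax II medium, grown 72 h at 37C in low oxygen, then lysed with saponin/Triton-X containing SYBR Green and read by fluorescence.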
The depositor's hits bear a star; i = inactive; [ ] = remark or other dose. Potency is read from the fitted curve at half-maximal effect.

SMILES | Pf Dd2 inh
CCc1cccc(NC(=O)C2CCN(C(=O)c3ncn4c3COC(c3ccccc3)C4)CC2)c1 (stereo not drawn) | -13%
COCC1CN(C2CCC2)CC12CCN(S(=O)(=O)c1cnc[nH]1)CC2 (stereo not drawn) | -1%
O=C1CCN(C(=O)c2cc3ccccc3[nH]2)CCOCCN1 | -2%
COCCN1C(=O)c2ccccc2C(C(=O)NC2CCCC2)C12CCCCC2 (stereo not drawn) | 12%
CC[C@@]1(O)CCN(C(=O)c2ccccc2OC(F)(F)C(F)F)C[C@H]1O | 9%
COCCOCC(=O)N1CCC(C(=O)N2CCCCCCNC(=O)CC2)CC1 | 9%
CN1CCCCCCN(Cc2cccnc2)[C@H]2CCC[C@H]2C1=O | -23%
C=Cc1ccc(CSc2nc(-c3ccc(Cl)cc3)nc3c2Cc2c(CO)cnc(C)c2O3)cc1 | 11µM*
COc1ccc(Nc2c(-c3ccc(N4CCOCC4)cc3)nc3ncccn23)cc1OC | -19%
OC1(CN2CCN(c3cccc(C(F)(F)F)c3)CC2)CNCCOC1 (stereo not drawn) | -11%
C=CCNC(=O)N[C@H]1CCN(C(=O)CC(C)(C)C)[C@@H]1C(=O)N(C)CC(N)=O | 23%[44.1 µM]
O=C(O)CCC(=O)N1Cc2ccccc2CC2(CCCN2Cc2cccnc2)C1 (stereo not drawn) | -7%
CCc1ccc(-n2nc(C)c3c(C)cc(=O)n(CC(=O)N(CC)Cc4ccccc4)c32)cc1 | 8.9µM*
O=C(c1ccc(C(F)(F)F)cc1)N1CCOC[C@H](Oc2cccnc2)C1 | -18%[44.1 µM]
CO[C@@H]1CCOC[C@H]1NS(=O)(=O)c1ccc(S(C)(=O)=O)cc1 | -1%
Clc1ccccc1C1(c2ccnc(NC3CCC3)n2)CCNCC1 | 7.1µM*
COc1cccc(NC(=O)c2cc3c(-c4ccc(Cl)cc4)nn(C)c3s2)c1 | 3.2µM*
COCCCNc1nc2c(-c3ccccc3)nnn2c2ccccc12 | 7.9µM*
CC(C)(O)c1cn(C[C@H]2C[C@@H]3CCN2C[C@@H]3C(=O)NCc2ccc(F)cc2)nn1 | -12%[44.1 µM]
CCCN1C(=O)Cc2ccccc2C1C(=O)O (stereo not drawn) | i
COc1ccccc1C(O)c1nc(Nc2cccc(F)c2)n[nH]1 (stereo not drawn) | i
COCCNC(=O)N1CCc2nc(N(C)C)[nH]c(=O)c2CC1 | 10%[5.79 µM]
CC(C)CNC(=O)C1CCN(C(=O)N2CC3CC(C2)[C@H]2CCCC(=O)N2C3)CC1 (stereo partly drawn) | -25%
Cc1cc(F)ccc1NC(=O)CCSc1nc(-c2ccco2)cc(C(F)(F)F)n1 | 8.9µM*
CCc1nc2c(c(-c3ccc(Cl)cc3)n1)CN([S+](C)(=O)[O-])CC2 | -19%[44.1 µM]
SMILES | Pf Dd2 inh
CCCNC(=O)N[C@@H]1CCC[C@@H](C(=O)NCc2cc(F)cc(F)c2)CC(=O)N(C)C1 | 5%[44.1 µM]
CC(=O)N1Cc2ccccc2CC2(CCCN2CC2CCOCC2)C1 (stereo not drawn) | -11%
Cc1nnsc1C(=O)N[C@H]1CCN(C(=O)COCC(=O)O)[C@H](C(=O)N[C@H](Cc2ccccc2)C(N)=O)C1 | -4%
O=C(Nc1ccc(O)c(-c2nc3ccccc3o2)c1)c1ccc(Br)cc1 | 2.8µM*
Cc1nn2c(c1-c1ccccc1-c1ccccc1)N(Cc1cccc(O)c1)CCC2 | 0.79µM*
CCCNC(=O)NCCc1noc(-c2cccnc2)n1 | 13%
Cc1ccccc1C(=O)N1CCC(c2nn(Cc3ccccc3)c(=O)[nH]2)CC1 | -16%
CN(CC1CCOCC1)C(=O)c1ccc(Cl)s1 | -18%
CCOc1ccc2oc(=O)cc(CN3CCN(C(=O)c4ccc(OC)c(OC)c4)CC3)c2c1 | -9%
O=C(NC1CCCCCC1)C1CCN(C(=O)c2ncn3c2COC(c2ccc(Cl)cc2)C3)CC1 (stereo not drawn) | i
O=C(Nc1cccc(F)c1)N1CC2CC(C1)[C@H]1CCCC(=O)N1C2 (stereo partly drawn) | -1%
CC1CCN(S(=O)(=O)c2ccc3nc(N4CCN(c5ccc(F)cc5)CC4)ccc3c2)CC1 | 50%
CC(C)c1cc(C(=O)NCc2nnnn2-c2ccccc2)nc2ncnn12 | -4%
O=C(c1cccs1)c1cn(CCOc2ccc(F)cc2)c2ccccc12 | -30%
COc1cccc(CC2(CO)CCCNC2)c1 (stereo not drawn) | -26%
CNC(=O)[C@@H]1CN(S(=O)(=O)c2ccc3c(c2)CCC3)C[C@H]1c1nc(C)no1 | 35%
CC(C)NC(=O)C[C@@H]1C[C@H]2O[C@H](CNC(=O)NC(C)C)[C@@H](O)[C@H]2O1 | 44%[44.1 µM]
CC1(C)N=C(c2ccccc2)C(=O)N1CC(=O)NC1CCc2ccccc21 (stereo not drawn) | -13%
COC(=O)c1cccc(OCCn2ccnc2-c2nc[nH]c2C)c1 | -7%
CCCNC(=O)N[C@@H]1C[C@H](Cn2cc(CN(C)C)nn2)[C@@H](O)[C@H]1O | 17%[44.1 µM]
CN(C)C[C@@H]1CN(Cc2ccncc2)C[C@H]1NC(=O)c1cccc(C#N)c1 | 9%
CCOc1ccccc1NC(=O)N1CCCC(c2noc(COc3ccccc3)n2)C1 (stereo not drawn) | 5.6µM*
CNC(=O)c1ccc2c(c1)N=C(C)c1cc(C)ccc1S2 | i
COC(=O)c1ccc(NC(=O)CSc2nc3c(c(=O)n(C)c(=O)n3C)n2Cc2ccccc2)cc1 | 26%
Cc1nc2scc(CC(=O)NC3CCCCC3)n2c(=O)c1-c1cc(C)n(-c2ccccc2F)n1 | i
SMILES | Pf Dd2 inh
Cc1ccccc1S(=O)(=O)N1CCCC(CCC(=O)NCc2ccc(F)cc2)C1 (stereo not drawn) | -8%
COc1cc(CCC(=O)N2CCc3n[nH]c(=O)n3CC2)on1 | i
CCn1cc(CN2CCCC(CNC(=O)c3cc(OC)cc(OC)c3)C2)c(C)n1 (stereo not drawn) | -15%
O=C(Cn1cccc1-c1nc(-c2ccccc2)no1)NCCc1ccc(Cl)cc1 | 39%
CN1C(=O)[C@@H]2C[C@@H](O)CN2C2(CN(CC3CCCCC3)C2)C1=O | 13%[44.1 µM]
O=C(Cn1nc2c(cc1=O)CCCC2)N1CCN(c2ccc(C(F)(F)F)cn2)CC1 | 6%
Cc1cc(C)n(CC(=O)N2CCC(c3nc(CCOCC4CCCC4)no3)C2)n1 (stereo not drawn) | 2%
CCOc1ccc(NC(=O)c2sc3nc4n(c(=O)c3c2C)CCCC4)cc1 | -9%
COc1ccc(C(=O)NCCn2ccn3nc(-c4ccc(C)cc4C)cc3c2=O)cc1F | -16%
COC1CCOC2(CCN(C(=O)NCCc3ccccc3)CC2)C1 (stereo not drawn) | 12%
COCc1nc2nc(-c3ccccc3)c(Nc3ccc(F)c(OC)c3)cc2n1C | i
CCn1ncc(CN2CCCC23CCN(c2cc(C)nc4ccccc24)CC3)c1C | 2µM*
COCC(=O)N1CC[C@]2(O)CCN(C(=O)c3ccc(C(C)=O)s3)C[C@@H]2C1 | -10%
O=C1CC(c2ccccc2)N(C(=O)CNC(=O)C2(c3ccccc3)CC2)CCCCCN1 (stereo not drawn) | -28%
CC#CC(=O)N1CCCC(N2CCN(c3cccc(Cl)c3)CC2)C1 (stereo not drawn) | -13%
Cc1noc(C)c1-c1cc(-c2cnn(C)c2)cn2cncc12 | -9%[44.1 µM]
Cc1ccc(NC2=C(c3ccc(C(F)(F)F)cc3)C(=O)c3ccccc32)cc1C | 0.79µM*
Cc1ccc(-n2nc(C)c(C(=O)NCCCN3CCN(c4ccc(F)cc4)CC3)c2-n2cccc2)cc1 | i
O=C(Nc1ccccc1F)N1CCC(N2C(=O)C3(CCCCC3)C2c2ccncc2)CC1 (stereo not drawn) | 4.5µM*
Cc1sc(-n2cccc2)c(C(C)NC(=O)Nc2ccccc2Cl)c1C (stereo not drawn) | 5.6µM*
CC(=O)NC1(C)CCN(Cc2cnc(-c3cccc(C(F)(F)F)c3)s2)CC1 | i
